Reference: the supplement of paper PMC8728848
The full list was thinned out, with the strongest signals kept by preference.

What was measured:
Assay in all cases: glycan array binding signal (z-score within array); higher = stronger binding
Conditions in all cases: glycan notation: IUPAC condensed, linker removed
Fuc(a1-2)Gal(b1-3)GalNAc = molecular target: Fuc(a1-2)Gal(b1-3)GalNAc
Summary of the method: (§1)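 The binding signal is a Z-score computed within each array and averaged over linkers. Arrays of the same protein sequence at different concentrations or buffers were also averaged together. Data originate from 3228 arrays in the Consortium for Functional Glycomics database, kept only where the protein sequence was available.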

[1] = molecular target: Fuc(a1-2)Gal(b1-3)GalNAc(a1-3)[Fuc(a1-2)]Gal(b1-4)Glc
Summary of the method: as §1

[2] = molecular target: Fuc(a1-2)Gal(b1-4)GlcNAc(b1-2)Man(a1-3)[Fuc(a1-2)Gal(b1-4)GlcNAc(b1-2)Man(a1-6)]Man(b1-4)GlcNAc(b1-4)GlcNAc
Summary of the method: as §1

[3] = molecular target: Fuc(a1-2)Gal(b1-4)GlcNAc(b1-3)[Fuc(a1-3)[Gal(b1-4)]GlcNAc(b1-6)]Gal(b1-4)Glc
Summary of the method: as §1

[4] = molecular target: Fuc(a1-2)Gal(b1-4)GlcNAc(b1-6)GalNAc
Summary of the method: as §1

[5] = molecular target: Fuc(a1-2)Gal(b1-4)[Fuc(a1-3)]GlcNAc(b1-3)GalNAc
Summary of the method: as §1

[6] = molecular target: Fuc(a1-2)Gal3S(b1-4)GlcNAc
Summary of the method: as §1

[7] = molecular target: Fuc(a1-2)[Gal(a1-3)]Gal(b1-4)GlcNAc(b1-2)Man
Summary of the method: as §1

[8] = molecular target: Fuc(a1-2)[Gal(a1-3)]Gal(b1-4)[Fuc(a1-3)]Glc
Summary of the method: as §1

[9] = molecular target: Fuc(a1-2)[GalNAc(a1-3)]Gal(b1-3)GlcNAc(b1-6)GalNAc
Summary of the method: as §1

[10] = molecular target: Fuc(a1-2)[GalNAc(a1-3)]Gal(b1-4)GlcNAc(b1-2)Man(a1-3)[Fuc(a1-2)[GalNAc(a1-3)]Gal(b1-4)GlcNAc(b1-2)Man(a1-6)]Man(b1-4)GlcNAc(b1-4)[Fuc(a1-6)]GlcNAc
Summary of the method: as §1

[11] = molecular target: Fuc(a1-3)[Gal(b1-4)]GlcNAc(b1-2)Man(a1-3)[Fuc(a1-3)[Gal(b1-4)]GlcNAc(b1-2)Man(a1-6)]Man(b1-4)GlcNAc(b1-4)[Fuc(a1-6)]GlcNAc
Summary of the method: as §1

[12] = molecular target: Fuc(a1-3)[Gal(b1-4)]GlcNAc6S
Summary of the method: as §1

[13] = molecular target: Gal(a1-3)Gal(b1-4)GlcNAc(b1-2)Man(a1-3)[Gal(a1-3)Gal(b1-4)GlcNAc(b1-2)Man(a1-6)]Man(b1-4)GlcNAc(b1-4)GlcNAc
Summary of the method: as §1

[14] = molecular target: Gal(a1-3)Gal(b1-4)[Fuc(a1-3)]GlcNAc
Summary of the method: as §1

Gal(a1-3)GalNAc = molecular target: Gal(a1-3)GalNAc
Summary of the method: as §1

[15] = molecular target: Gal(a1-3)[Gal(a1-4)]Gal(b1-4)GlcNAc
Summary of the method: as §1

[16] = molecular target: Gal(a1-4)Gal(b1-4)GlcNAc(b1-3)Gal(b1-4)Glc
Summary of the method: as §1

Gal(b1-3)GalNAc(b1-3)Gal = molecular target: Gal(b1-3)GalNAc(b1-3)Gal
Summary of the method: as §1

Gal(b1-3)GlcNAc(b1-2)Man = molecular target: Gal(b1-3)GlcNAc(b1-2)Man
Summary of the method: as §1

[17] = molecular target: Gal(b1-3)GlcNAc(b1-2)[Gal(b1-3)GlcNAc(b1-6)]Man(a1-6)[Gal(b1-3)GlcNAc(b1-2)Man(a1-3)]Man(b1-4)GlcNAc(b1-4)GlcNAc
Summary of the method: as §1

[18] = molecular target: Gal(b1-3)GlcNAc(b1-3)Gal(b1-4)GlcNAc(b1-3)Gal(b1-4)GlcNAc(b1-2)[Gal(b1-3)GlcNAc(b1-3)Gal(b1-4)GlcNAc(b1-3)Gal(b1-4)GlcNAc(b1-6)]Man(a1-6)[Gal(b1-3)GlcNAc(b1-3)Gal(b1-4)GlcNAc(b1-3)Gal(b1-4)GlcNAc(b1-2)Man(a1-3)]Man(b1-4)GlcNAc(b1-4)[Fuc(a1-6)]GlcNAc
Summary of the method: as §1

[19] = molecular target: Gal(b1-3)GlcNAc(b1-3)Gal(b1-4)GlcNAc(b1-6)[Gal(b1-3)GlcNAc(b1-3)]Gal(b1-4)Glc
Summary of the method: as §1

[20] = molecular target: Gal(b1-3)[Fuc(a1-4)]GlcNAc(b1-2)Man(a1-3)[Gal(b1-3)[Fuc(a1-4)]GlcNAc(b1-2)Man(a1-6)]Man(b1-4)GlcNAc(b1-4)[Fuc(a1-6)]GlcNAc
Summary of the method: as §1

[21] = molecular target: Gal(b1-4)GalNAc(b1-3)[Fuc(a1-2)]Gal(b1-4)GlcNAc
Summary of the method: as §1

Gal(b1-4)GlcNAc(b1-2)Man = molecular target: Gal(b1-4)GlcNAc(b1-2)Man
Summary of the method: as §1

[22] = molecular target: Gal(b1-4)GlcNAc(b1-2)Man(a1-6)Man(b1-4)GlcNAc(b1-4)GlcNAc
Summary of the method: as §1

[23] = molecular target: Gal(b1-4)GlcNAc(b1-2)[Gal(b1-4)GlcNAc(b1-6)]Man(a1-6)[GlcNAc(b1-4)][Gal(b1-4)GlcNAc(b1-2)[Gal(b1-4)GlcNAc(b1-4)]Man(a1-3)]Man(b1-4)GlcNAc(b1-4)[Fuc(a1-6)]GlcNAc
Summary of the method: as §1

[24] = molecular target: Gal(b1-4)GlcNAc(b1-3)Gal(b1-4)GlcNAc(b1-2)Man(a1-3)[Gal(b1-4)GlcNAc(b1-3)Gal(b1-4)GlcNAc(b1-2)Man(a1-6)]Man(b1-4)GlcNAc(b1-4)GlcNAc
Summary of the method: as §1

[25] = molecular target: Gal(b1-4)GlcNAc(b1-3)Gal(b1-4)GlcNAc(b1-3)Gal(b1-4)GlcNAc
Summary of the method: as §1

[26] = molecular target: Gal(b1-4)GlcNAc(b1-3)Gal(b1-4)GlcNAc(b1-3)Gal(b1-4)GlcNAc(b1-3)Gal(b1-4)GlcNAc(b1-3)Gal(b1-4)GlcNAc(b1-2)Man(a1-3)[Gal(b1-4)GlcNAc(b1-3)Gal(b1-4)GlcNAc(b1-3)Gal(b1-4)GlcNAc(b1-3)Gal(b1-4)GlcNAc(b1-3)Gal(b1-4)GlcNAc(b1-2)Man(a1-6)]Man(b1-4)GlcNAc(b1-4)GlcNAc
Summary of the method: as §1

B1: GS7807Q-bfa-507-19-507 (Bacteroides fragilis) (protein)
chain: ASCNKFDDLNTNPDAATKVTAPMLATKLILNITQQGSAKNFVYHSMLSKQIAWSENASDEQYNLFGRTDFDGYTILTNCQKMVDAANEGDKDSYAALAKFMKAYKLFYKSLEVGDIPYSDALKGEEGVQKPKYDTQKEVMRQVLEDLEEAYTLFSSGSDFDGDPIFGGDTENWKKTVVAFELKVLTHLCKKDTDADLKVKERFARLVSSGSLMTSNADNFQLVYSNKAGQLYPFYYTQNKHSDYLMMSSVIIDNLKKFNDYRMFYYASPAKAQTDKGIKDSEWDAYLSIDPSDSYSNISVLYGKGEFCLANLRYTRVPEGEPLMRLSYAEQNFILAEGAVRGWISEDASTYYKKGIEASMNFIADNTPDKEEYTHGRTITQEYIQEYLAQPVIQLSGDKEKDLEMILLQRYLASFLQHPYDAYYDYRRTGYPVLPINPSTNLNTEKNKIPTRWMYPEAEFSYNPDNANEAVQRQYNGSDDVNKLMWILQ
glycan array binding signal (z-score) (Fuc(a1-2)Gal(b1-3)GalNAc): -1.06 | glycan array binding signal (z-score) [1]: -0.063 | glycan array binding signal (z-score) [2]: 6.11 | glycan array binding signal (z-score) [3]: 0.636 | glycan array binding signal (z-score) [4]: 4.43 | glycan array binding signal (z-score) [5]: 1.5 | glycan array binding signal (z-score) [6]: -0.3 | glycan array binding signal (z-score) [7]: -0.226 | glycan array binding signal (z-score) [8]: 1.42 | glycan array binding signal (z-score) [9]: -0.083 | glycan array binding signal (z-score) [10]: -0.243 | glycan array binding signal (z-score) [11]: -0.03 | glycan array binding signal (z-score) [12]: -1.03 | glycan array binding signal (z-score) [13]: 3.33 | glycan array binding signal (z-score) [14]: 0.431 | glycan array binding signal (z-score) (Gal(a1-3)GalNAc): -0.197 | glycan array binding signal (z-score) [15]: 0.361 | glycan array binding signal (z-score) [16]: -0.723 | glycan array binding signal (z-score) (Gal(b1-3)GalNAc(b1-3)Gal): 0.094 | glycan array binding signal (z-score) (Gal(b1-3)GlcNAc(b1-2)Man): -0.443 | glycan array binding signal (z-score) [17]: 0.94 | glycan array binding signal (z-score) [18]: 3.08 | glycan array binding signal (z-score) [19]: 3.63 | glycan array binding signal (z-score) [20]: 3.07 | glycan array binding signal (z-score) [21]: 0.8 | glycan array binding signal (z-score) (Gal(b1-4)GlcNAc(b1-2)Man): 0.859 | glycan array binding signal (z-score) [22]: 0.767 | glycan array binding signal (z-score) [23]: -0.993 | glycan array binding signal (z-score) [24]: 3.08 | glycan array binding signal (z-score) [25]: 0.693 | glycan array binding signal (z-score) [26]: -0.15
